{"source": "paper PMC8384837", "about": "“Expanding the binding specificity for RNA recognition by a PUF domain”", "assay_in_all_cases": "yeast three-hybrid, YBZ-1, SC-Leu-His + 0.5 mM 3-AT, 4 days", "details_in_all_cases": "tags: N-Gal4 AD-HA kept; label: inside an RPR1-promoter hybrid RNA with tandem MS2 sites; ssRNA", "key": {"PUM1 PUF domain R1-SGD": {"biological_target": "PUM1 PUF domain R1-SGD (Homo sapiens, UniProt Q14671 828-1176, R864G;Q867D)", "procedure,_shortened": "(§1)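 Pumilio-1 PUF domain libraries, randomized at the three base-contacting residues of each repeat, were co-expressed with matching RNA elements from a centromeric plasmid in strain YBZ-1, which carries a LexA–MS2 coat fusion and a HIS3 reporter. Transformants grew for four days on SC-Leu (input) or on SC-Leu-His + 0.5 mM 3-AT (selection), and the repeat regions were PCR-amplified and Illumina-sequenced. The interaction score is the log change in variant frequency from input to selection. That logarithm is base 2, with a pseudocount of 1 where a variant was absent.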"}, "PUM1 PUF domain R8-RHQ": {"biological_target": "PUM1 PUF domain R8-RHQ (Homo sapiens, UniProt Q14671 828-1176, N1122R;Y1123H)", "procedure,_shortened": "as §1"}, "PUM1 PUF domain R6-SFC": {"biological_target": "T1, PUM1 PUF domain R6-SFC (Homo sapiens, UniProt Q14671 828-1176, N1043S;Y1044F;Q1047C)", "T1 sequence": "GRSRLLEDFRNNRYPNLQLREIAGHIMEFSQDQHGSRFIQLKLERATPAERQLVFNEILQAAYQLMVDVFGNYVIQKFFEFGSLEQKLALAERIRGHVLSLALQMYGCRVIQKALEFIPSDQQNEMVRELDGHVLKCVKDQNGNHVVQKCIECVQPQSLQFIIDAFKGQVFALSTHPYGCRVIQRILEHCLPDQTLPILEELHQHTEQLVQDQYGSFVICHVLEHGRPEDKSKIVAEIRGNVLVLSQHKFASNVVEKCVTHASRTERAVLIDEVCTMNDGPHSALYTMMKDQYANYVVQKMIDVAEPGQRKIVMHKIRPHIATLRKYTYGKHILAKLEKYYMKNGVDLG", "procedure,_shortened": "as §1"}, "PUM1 PUF domain R3-GCR": {"biological_target": "PUM1 PUF domain R3-GCR (Homo sapiens, UniProt Q14671 828-1176, C935G;R936C;Q939R)", "procedure,_shortened": "as §1"}, "PUM1 PUF domain R4-ANG": {"biological_target": "PUM1 PUF domain R4-ANG (Homo sapiens, UniProt Q14671 828-1176, N971A;H972N;Q975G)", "procedure,_shortened": "as §1"}, "PUM1 PUF domain R3-RNG": {"biological_target": "PUM1 PUF domain R3-RNG (Homo sapiens, UniProt Q14671 828-1176, C935R;R936N;Q939G)", "procedure,_shortened": "as §1"}, "PUM1 PUF domain R5-RNA": {"biological_target": "PUM1 PUF domain R5-RNA (Homo sapiens, UniProt Q14671 828-1176, C1007R;R1008N;Q1011A)", "procedure,_shortened": "as §1"}, "PUM1 PUF domain R5-RQE": {"biological_target": "PUM1 PUF domain R5-RQE (Homo sapiens, UniProt Q14671 828-1176, C1007R;R1008Q;Q1011E)", "procedure,_shortened": "as §1"}, "PUM1 PUF domain R5-FNS": {"biological_target": "PUM1 PUF domain R5-FNS (Homo sapiens, UniProt Q14671 828-1176, C1007F;R1008N;Q1011S)", "procedure,_shortened": "as §1"}, "PUM1 PUF domain R4-GYV": {"biological_target": "PUM1 PUF domain R4-GYV (Homo sapiens, UniProt Q14671 828-1176, N971G;H972Y;Q975V)", "procedure,_shortened": "as §1"}}}
{"sequence": "GGCUAGAACUAGUGGAUCCCCCGGCGCCCGGCGGCUCGAGCCCGGGUAAGUGUAAAUGGUCUGCAUGCCGCCGGGCGCCAUGCCUGCAGGUCGACUCUAGAAAACAUG", "values": [{"measurement": "binding signal", "setting": "PUM1 PUF domain R1-SGD", "result": "5.76 log2 enrichment (interaction score)"}]}
{"sequence": "GGCUAGAACUAGUGGAUCCCCCGGCGCCCGGCGGCUCGAGCCCGGGUAAGCGUAAAUAGUCUGCAUGCCGCCGGGCGCCAUGCCUGCAGGUCGACUCUAGAAAACAUG", "values": [{"measurement": "binding signal", "setting": "PUM1 PUF domain R8-RHQ", "result": "5.53 log2 enrichment (interaction score)"}]}
{"sequence": "GGCUAGAACUAGUGGAUCCCCCGGCGCCCGGCGGCUCGAGCCCGGGUAAGUGUAAAUAGUCUGCAUGCCGCCGGGCGCCAUGCCUGCAGGUCGACUCUAGAAAACAUG", "values": [{"measurement": "binding signal", "setting": "PUM1 PUF domain R6-SFC", "result": "4.7 log2 enrichment (interaction score)"}, {"measurement": "binding signal", "setting": "PUM1 PUF domain R3-GCR", "result": "0.62 log2 enrichment (interaction score)"}, {"measurement": "binding signal", "setting": "PUM1 PUF domain R4-ANG", "result": "0.25 log2 enrichment (interaction score)"}, {"measurement": "binding signal", "setting": "PUM1 PUF domain R8-RHQ", "result": "3.7 log2 enrichment (interaction score)"}]}
{"sequence": "GGCUAGAACUAGUGGAUCCCCCGGCGCCCGGCGGCUCGAGCCCGGGUAAGUGUAAUUAGUCUGCAUGCCGCCGGGCGCCAUGCCUGCAGGUCGACUCUAGAAAACAUG", "values": [{"measurement": "binding signal", "setting": "PUM1 PUF domain R3-GCR", "result": "2.22 log2 enrichment (interaction score)"}, {"measurement": "binding signal", "setting": "PUM1 PUF domain R3-RNG", "result": "3.75 log2 enrichment (interaction score)"}]}
{"sequence": "GGCUAGAACUAGUGGAUCCCCCGGCGCCCGGCGGCUCGAGCCCGGGUAAGUGUCAAUAGUCUGCAUGCCGCCGGGCGCCAUGCCUGCAGGUCGACUCUAGAAAACAUG", "values": [{"measurement": "binding signal", "setting": "PUM1 PUF domain R5-RNA", "result": "2.56 log2 enrichment (interaction score)"}, {"measurement": "binding signal", "setting": "PUM1 PUF domain R5-RQE", "result": "3.37 log2 enrichment (interaction score)"}]}
{"sequence": "GGCUAGAACUAGUGGAUCCCCCGGCGCCCGGCGGCUCGAGCCCGGGUAAGUGUUAAUAGUCUGCAUGCCGCCGGGCGCCAUGCCUGCAGGUCGACUCUAGAAAACAUG", "values": [{"measurement": "binding signal", "setting": "PUM1 PUF domain R5-FNS", "result": "3.5 log2 enrichment (interaction score)"}, {"measurement": "binding signal", "setting": "PUM1 PUF domain R5-RNA", "result": "2.33 log2 enrichment (interaction score)"}]}
{"sequence": "GGCUAGAACUAGUGGAUCCCCCGGCGCCCGGCGGCUCGAGCCCGGGUAAGUGUAAGUAGUCUGCAUGCCGCCGGGCGCCAUGCCUGCAGGUCGACUCUAGAAAACAUG", "values": [{"measurement": "binding signal", "setting": "PUM1 PUF domain R3-GCR", "result": "3.87 log2 enrichment (interaction score)"}]}
{"sequence": "GGCUAGAACUAGUGGAUCCCCCGGCGCCCGGCGGCUCGAGCCCGGGUAAGUGUACAUAGUCUGCAUGCCGCCGGGCGCCAUGCCUGCAGGUCGACUCUAGAAAACAUG", "values": [{"measurement": "binding signal", "setting": "PUM1 PUF domain R4-GYV", "result": "7.46 log2 enrichment (interaction score)"}, {"measurement": "binding signal", "setting": "PUM1 PUF domain R4-ANG", "result": "3.65 log2 enrichment (interaction score)"}]}
{"sequence": "GGCUAGAACUAGUGGAUCCCCCGGCGCCCGGCGGCUCGAGCCCGGGUAAGUGUAUAUAGUCUGCAUGCCGCCGGGCGCCAUGCCUGCAGGUCGACUCUAGAAAACAUG", "values": [{"measurement": "binding signal", "setting": "PUM1 PUF domain R4-ANG", "result": "2.57 log2 enrichment (interaction score)"}]}
